# In all, about 320,000 compounds went through this assay and about 8,000 (2.5%) were called active. This is one part of a sample in which actives are shown more often than they occur. No stated cut-off is given here; in the data, active means activation above about 47%; inactive means the rest.
# Molecular target: Aryl hydrocarbon receptor (Homo sapiens) (UniProt P35869)
# Assay: AHR activators, primary screen, cell-based, luminescence, luciferase reporter, human (AID 2796);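 further: 0% = vehicle wells and 100% = reference agonist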
# Details: AHR-responsive luciferase reporter cells, at 5 µM, hits give high values
# Chain of Aryl hydrocarbon receptor (Homo sapiens) (P35869 whole entry, looked up): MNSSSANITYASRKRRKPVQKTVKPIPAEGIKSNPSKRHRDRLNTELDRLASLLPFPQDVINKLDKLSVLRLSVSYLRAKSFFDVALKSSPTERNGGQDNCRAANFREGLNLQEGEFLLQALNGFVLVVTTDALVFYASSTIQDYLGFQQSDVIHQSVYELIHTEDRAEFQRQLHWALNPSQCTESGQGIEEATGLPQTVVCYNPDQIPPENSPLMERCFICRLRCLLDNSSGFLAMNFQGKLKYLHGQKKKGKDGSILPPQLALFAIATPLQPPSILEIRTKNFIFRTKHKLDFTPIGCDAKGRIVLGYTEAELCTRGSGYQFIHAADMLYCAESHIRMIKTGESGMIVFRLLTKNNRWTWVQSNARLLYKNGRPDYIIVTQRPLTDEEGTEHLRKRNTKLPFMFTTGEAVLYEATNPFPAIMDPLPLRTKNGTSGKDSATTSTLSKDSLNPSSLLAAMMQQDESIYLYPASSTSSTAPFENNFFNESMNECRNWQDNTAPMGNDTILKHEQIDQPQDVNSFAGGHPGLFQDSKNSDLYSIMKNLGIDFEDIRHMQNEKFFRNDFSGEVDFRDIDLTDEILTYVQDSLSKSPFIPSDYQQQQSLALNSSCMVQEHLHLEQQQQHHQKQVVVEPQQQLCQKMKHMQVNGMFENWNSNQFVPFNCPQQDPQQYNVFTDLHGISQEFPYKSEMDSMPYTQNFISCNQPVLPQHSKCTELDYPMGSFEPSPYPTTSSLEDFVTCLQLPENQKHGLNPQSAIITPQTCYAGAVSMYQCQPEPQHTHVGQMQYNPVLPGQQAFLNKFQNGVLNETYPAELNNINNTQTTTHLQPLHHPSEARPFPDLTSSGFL
row,Compound,activation
1,COc1ccc(NC(=O)c2cn(CCC#N)nc2-c2ccc([N+](=O)[O-])cc2)cc1,0% (inactive)
2,CN(C)CCN(CC1CCCN(Cc2ccccc2F)C1)C(=O)Cc1ccc(F)c(F)c1 (stereo not given),-0.87% (inactive)
3,O=C(NC(c1ccc(Cl)cc1)P(=O)(Oc1ccccc1)Oc1ccccc1)OCc1ccccc1 (stereo not given),1.2% (inactive)
4,N[C@@H](Cc1c[nH]c2ccccc12)c1nnc(SCc2c(F)cccc2Cl)o1,60.4% (active)
5,COc1ccc2c(c1O)-c1cccc3c1[C@@H](C2)N(C)CC3,64.4% (active)
6,CC1(C)C(c2ccccc2)=NC(c2cccnc2)=[N+]1[O-],1.07% (inactive)
7,c1ccc(CCN2CCC3(CC2)OCCO3)cc1,-0.2% (inactive)
8,Nc1ccc(C(=O)N/N=C2/CN3CCC2CC3)cc1,3.27% (inactive)
9,COc1cc2nc(N3CCN(C(=O)[C@@H]4CCCO4)CC3)nc(N)c2cc1OC,5.62% (inactive)
10,CCOC(=O)C1=C(C)OC(N)=C(C(=O)OC)C12C(=O)Nc1ccc(Br)cc12 (stereo not given),57% (active)
11,COc1c(O)ccc2c1-c1c3c(cc4c1C(C2)N(C)CC4)OCO3 (stereo not given),4.84% (inactive)
12,CCOC(=O)C(O)(c1ccc(N=Cc2ccccc2O)c(C)c1)C(F)(F)F (stereo not given),-2.72% (inactive)
13,COC(=O)CN1C(=O)C2(C(C(=O)OC)=C(N)Oc3ccccc32)C2=C1CC(C)(C)CC2=O (stereo not given),2.04% (inactive)
14,CCOC(=O)CC1=C(C(=O)OCC)C2(C(=O)N1)C(C(=O)OC)=C(N)Oc1ccccc12 (stereo not given),10% (inactive)
15,COC1=CC=C2[C@H]3Cc4ccc(OC)c5c4[C@@]2(CCN3C)C1O5 (stereo not given in full),-1.46% (inactive)

# — PubChem BioAssay AID2796 (The Scripps Research Institute Molecular Screening Center, 2010)
